39 molecules from PubChem BioAssay (NCI) can be followed below.

Molecules are shown by their SMILES. This is part of a sample that, as a whole, favours compounds with a hit. Of some 79,000 tested, about 15% had one in any assay. Activity calls are given as the source filed them. Rule as the data show it: active = growth inhibition above about 70%; inactive = the rest.

The nature of the test: NCI Yeast Anticancer Drug Screen. Data for the sgs1 mgt1 strain (AID 161).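 Also: 0% = growth of cultures given vehicle only.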 To be noted: S. cerevisiae sgs1 mgt1 strain, at 50.0 µM, hits give high values. The method, boiled down:
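Test agents were incubated with a DNA-repair-mutant yeast strain. Growth was then read and compared against vehicle-treated controls.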
Consider `CNS(=O)(=O)c1ccccc1C=C(c1ccccc1)c1ccccc1`, for which the growth inhibition was 94% (active).

For `CC(C)c1cc(C(C)C)c(Cl)c(Cl)c1O` (tested in a mixture with another compound), the growth inhibition is 99.5% (active).

Take `Nc1cccc2cccnc12`: the growth inhibition is 78.4% (active).

For `C[n+]1c(/C=C/c2ccc(N3CCCC3)cc2)sc2ccccc21`, the growth inhibition is 98.5% (active).

Take `Nc1cn(C2OC(CC(c3ccccc3)(c3ccccc3)c3ccccc3)C(O)C2O)c(=O)[nH]c1=O` (centres undefined): the growth inhibition is 42.1% (inactive).

As for `c1ccc(Cn2nnc(-c3ccccc3)c2-c2ccccc2)cc1`, the growth inhibition was 85.6% (active).

As to `CCCCCC(CCCCC)OC(=O)CCN(CCCCC)CCCCC`, the growth inhibition is 84% (active).

For the molecule `C=CCC1(OC(C)=O)CC2C(=O)C(=O)C(C1)N2OC(=O)c1ccccc1` (centres undefined), the growth inhibition is 99.3% (active).

As for `C=CS(=O)(=O)c1ccc([N+](=O)[O-])cc1`, the growth inhibition was 99.5% (active).

Take `Cc1ccc(S(=O)(=O)Oc2ccc(C(C)(C)C)cc2Cl)cc1`: the growth inhibition was 9.35% (inactive).

For the molecule `O=C(CCl)N1CCN(C(c2ccccc2)c2ccccc2)CC1`, the growth inhibition is 97.8% (active).

Regarding `Oc1ccc2ccccc2c1.[Cu+2]`, the growth inhibition is 98.4% (active).

As to `NS(=O)(=O)c1ccc(NC(=O)Cc2nc3ccccc3s2)cc1`, the growth inhibition was 93.2% (active).

As to `O=C(COc1ccc(Cl)cc1)OCCO`, the growth inhibition was 0.4% (inactive).

With `NC(=Nc1ccccc1)SCc1ccc([N+](=O)[O-])cc1`, the growth inhibition was 57.2% (inactive).

Take `N[C@@H]1CCCC[C@@H]1N.O=C([O-])CN(CP(=O)([O-])[O-])CP(=O)([O-])[O-].[Pt+2]`: the growth inhibition is 99.5% (active).

`C/C=C(\C)CC/C=C/CO[Si](C)(C)C(C)(C)C`: the growth inhibition was 5.25% (inactive).

In the case of `CCOC(=O)c1cnc2cc3cccccc3n2c1=O`, the growth inhibition is 76.5% (active).

With `C(=N\NC1=NCCN1)/c1ccc(-c2cn3cc(/C=N/NC4=NCCN4)ccc3n2)cc1`, the growth inhibition was 99.3% (active).

Regarding `CC(CN(C)C)C(/C=C/c1ccc(F)cc1)=N\Nc1ccccc1` (centres undefined), the growth inhibition is 42.6% (inactive).

As to `O=C1C(Sc2ccc3ccccc3c2)=C(Sc2ccc3ccccc3c2)C(=O)c2ccccc21`, the growth inhibition was 98.9% (active).

As to `CC(O)c1cccnc1` (centres undefined), the growth inhibition is 20% (inactive).

For the molecule `Cc1cccc2nc3nc(Cl)c(Cl)nc3n12`, the growth inhibition is 64.5% (inactive).

Regarding `CSc1cc2c(cc1N)Cc1cc(F)ccc1-2`, the growth inhibition was 98.5% (active).

For the molecule `CC(C)C1=CC23CCC4C(C)(C(=O)O)CCCC4(C)C2CC1c1c(O)ccc(O)c13` (centres undefined), the growth inhibition is 99.3% (active).

`C=CCNC(=S)N/N=C(\CCC)c1ccccn1`: the growth inhibition is 99.6% (active).

As to `C#CC(C)(C)OC(C)=O`, the growth inhibition was 69.5% (inactive).

Regarding `Cc1cc(N2C(=O)CSC2=S)c([N+](=O)[O-])cc1C`, the growth inhibition was 99.5% (active).

As to `Cc1[nH]c(=O)[nH]c(=O)c1CN(C)Cc1cc(Cl)cc(Cl)c1O`, the growth inhibition is 77.4% (active).

On to `CCCCC(CC)C(O)C(=O)O` (centres undefined), for which the growth inhibition is 40.4% (inactive).

For `CCOCCOc1ccc(OCCOCC)cc1`, the growth inhibition was -7% (inactive).

Take `O=C(O)c1ccc(C(=O)c2ccccc2C(=O)O)cc1`: the growth inhibition is 99.4% (active).

As to `CCCCCCCCCCCCCCNC(=O)CCC(NC(=O)c1ccc(N(C)Cc2cnc3nc(N)nc(N)c3n2)cc1)C(=O)NCCCCCCCCCCCCCC` (centres undefined), the growth inhibition is 86.3% (active).

Consider `C=C1C(=O)C23OC2C1CCC(=O)C1(C)CC[C@H](OC(C)=O)C(C)(C)[C@H]1CC3O` (some centres undefined), for which the growth inhibition is 99.5% (active).

Consider `CCCCCCCCCCC(NC(C)=O)(C(=O)OCC)C(=O)OCC`, for which the growth inhibition is 67.3% (inactive).

With `ClC(Cl)(Cl)/C=C/c1cnc2ccccc2n1`, the growth inhibition was 49.3% (inactive).

In the case of `CCc1nc(N)nc(N)c1-c1ccc(N(C)Cc2ccccc2)c([N+](=O)[O-])c1`, the growth inhibition was 3.1% (inactive).

Consider `O=C(COC(=O)C(c1ccccc1)c1ccccc1)c1ccc(Br)cc1`, for which the growth inhibition was -4.25% (inactive).

With `OCCN1COc2cc3c(cc2C1)OCN(CCO)C3`, the growth inhibition was 13.2% (inactive).
